Source: PubChem BioAssay (National Center for Advancing Translational Sciences (NCATS))
CHX counter: Cycloheximide Counterscreen for Small Molecule Inhibitors of Shiga Toxin; cell reporter, cycloheximide protein synthesis inhibition counterscreen; max response, %; 300,000 tested, 12% active; in the data active = max response mostly above about 13%, no sharp cut-off; inactive = mostly below about 14%; also: read at 38.3 µM for the half of the compounds with a filed dose
Pf growth 48h: Primary qHTS for delayed death inhibitors of the malarial parasite plastid, 48 hour incubation | P. falciparum luciferase growth in erythrocytes, 48 h | Potency, µM (highest dose often 28.7 µM), usual class: inhibitors | 310,000 tested, 5.9% active
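A one-generation exposure of luciferase-tagged malaria parasites in RPMI 1640/Albumax erythrocyte culture, 37 C and 5% CO2. Inhibition is inferred from decreased luminescence after adding detection reagent.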
AMA1-RON2 inh: qHTS for Inhibitors of AMA1-RON; Towards Development of Antimalarial Drug Lead: Primary Screen | Potency, µM (highest dose often 58.2 µM), usual class: inhibitors | AlphaScreen AMA1-biotinylated RON2 peptide binding | Plasmodium falciparum AMA1 (3D7) - RON2 peptide interaction | AID 720542, 2013 | 360,000 tested, 0.2% active; also: nearly all actives have a fitted effect of over 45% in size
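AMA1 (3D7) with his tag at 25 nM final met compounds first, then biotinylated RON2 peptide at 25 nM; detection used donor plus acceptor beads, 10 µg/mL apiece, read by AlphaScreen after 30 min at room temperature.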
Pf growth 96h: Primary qHTS for delayed death inhibitors of the malarial parasite plastid, 96 hour incubation | AID 504834, 2011 | Potency, µM (highest dose often 28.7 µM), actives largely listed as inhibitors | P. falciparum luciferase reporter growth, 96 h | 320,000 tested, 6.9% active
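Two-generation exposure (96 h) targets delayed-death phenotype. Reporter parasites carrying integrated firefly luciferase, in red cells at 2% hematocrit and 0.05% parasitemia final, kept at 37 C, 5% CO2; luminescence loss indicates inhibition.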
HCV inh: qHTS Assay for Inhibitors of Hepatitis C Virus (HCV); Potency, µM (highest dose often 41.8 µM), most hits filed as inhibitors; 340,000 tested, 3.4% active; AID 651820, 2012; Huh7.5.1 HCVcc-Cre infection, luciferase reporter, 44 h
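HCVcc-Cre virus at an moi near 0.5 was added right after compound to cells cultured 4 h from seeding (1,000 cells/well). Luciferase activity was determined 44 h later, 15 min after substrate addition at RT.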
Shiga inhibitor: A qHTS for Small Molecule Inhibitors of Shiga Toxin | Vero cells, Shiga toxin protein synthesis inhibition reporter | 290,000 tested, 9.2% active | inhibition, % at 38.7 µM; in the data active = inhibition mostly above about 28%, no sharp cut-off; inactive = mostly below about 43%
Numbers stand for hits; . = inactive; ? = inconclusive; / = no result given; [ ] = dose if it differs, or a comment. Sampled rows, rich in hits. Any-hit rate of the full collection: about 21%. Unless noted, calls follow the shape of the dose curve; as a rule, active = well fitted curve in the direction sought with a large enough effect; inconclusive = small, poorly fitted or top-dose-only effect, or another doubt; inactive = no such curve, though single readings can be large; an effect the other way counts as inactive or inconclusive.

SMILES	CHX counter	Pf growth 48h	AMA1-RON2 inh	Pf growth 96h	HCV inh	Shiga inhibitor
CN(C)c1ccc(NC(=O)CSCc2nc3c(nnn3Cc3ccc(F)cc3)c(=O)[nH]2)cc1	.	.	.	8.28µM	.	.
Cc1ccc(Cl)cc1N1CCN(C(=O)C2CCN(S(=O)(=O)c3c(C)nn(C)c3C)CC2)CC1	.	8.28µM	.	/	11.2µM	.
O=C(Nc1ccc2nc(-c3ccco3)[nH]c2c1)c1ccco1	33.2	/	.	/	.	45.0
O=S(=O)(Nc1nc2cc3c(cc2nc1Cl)OCCO3)c1ccccc1	.	15µM	?	.	.	.
COc1ccc(C(=O)N2CCN(c3ccccc3)CC2)cc1S(=O)(=O)N1CCCC1	.	.	.	?	?	.
CCC1(O)CC2CN(CCc3c([nH]c4ccccc34)C(C(=O)OC)(c3cc4c(cc3OC)N(C=O)C3C(O)(C(=O)OC)C(OC(C)=O)C5(CC)C=CCN6CCC43C65)C2)C1 (stereo not drawn)	/	/	.	/	.	/
COc1ccc2cc(CCNC(=O)C(C)C)c(=O)[nH]c2c1	.	.	.	.	.	.
CC(=O)N1CCN(c2ccc(NC(=O)c3ccc4c(c3)OCCO4)cc2)CC1	.	/	.	.	.	.
Cc1ccc2c(c1)[nH]c1c(N3CCN(Cc4ccccc4)CC3)ncnc12	.	0.52µM	.	?	3.2µM	.
O=C(CNCc1ccc(Cl)cc1)Nc1cc(S(=O)(=O)N2CCCC2)ccc1Cl	/	/	.	/	7.94µM	/
COc1ccccc1NC(=O)Nc1ccnn1C1CCN(C(=O)c2ccccn2)CC1	.	.	.	.	.	.
O=C(OCc1cccc(F)c1)c1cc2ccccc2cc1O	.	.	.	?	.	/
C=CCNc1oc(Cc2cccc3ccccc23)nc1C#N	.	/	.	?	?	.
CCN(C)c1ccc(/C=N\n2nnnc2N)cc1	29	.	.	2.6µM	.	65
Cc1cccc(C(=O)NCc2ccco2)c1	.	.	.	.	.	/
COc1ccc(-c2cccc(C(=O)Nc3ccccc3C)c2)cc1	.	.	.	9.3µM	.	.
CCCCc1nc2cc(C(=O)N(C)CCc3cn[nH]c3)ccc2o1	51	.	.	?	.	61
c1ccc(CN2CCN(c3ncnc4c3[nH]c3ccccc34)CC2)cc1	.	0.93µM	.	.	11µM	.
CCN(CC)CCNC(=O)Cn1nc(Cc2cccnc2)c2ccccc2c1=O	.	/	.	.	.	.
COc1cc2c(cc1NC(=O)C(C)Sc1ccc(NC(C)=O)cc1)oc1ccccc12 (stereo not drawn)	21	.	.[11.6 µM]	?	?	.
CCC1CCCCN1C(=O)CSc1nnc(-c2ccc(Cl)cc2)o1 (stereo not drawn)	.	/	.	?	.	.
CCCC(=O)N1CCN(c2ccc(NC(=O)c3ccc4c(c3)OCCO4)cc2)CC1	.	?	.	?	.	.
C/C(CC(=O)Nc1ccc(Cl)cc1C(F)(F)F)=N\NC(N)=S	.	.	.	.	.	.
O=C(Nc1nc2ccccc2[nH]1)C1CC(=O)N(c2ccc3c(c2)OCCO3)C1 (stereo not drawn)	28	.	.	8.3µM	.	.
O=C(c1ccc2c3n(nc2c1)-c1ccccc1CO3)N1CCCCC1	29	.	.	.	?	80
Cc1sc2ncnc(NCC3CCCO3)c2c1C (stereo not drawn)	.	.	.	.	13µM	.
O=S(=O)(N/N=C\C=C\c1ccccc1)c1ccc(Br)cc1	.	?	.	.	.	.
COCCN(C(=O)c1cc(CN2C(=O)c3ccccc3C2=O)ccc1OC)c1c(N)n(CC(C)C)c(=O)[nH]c1=O	/	/	.	/	.	/
